Screening results deposited in PubChem by University of Kansas High Throughput Screening Laboratory.
Pf apPOL block: Pf-apPOL DNA polymerase inhibition; AID 1794808; Recombinant Pf-apPOL, molecular beacon fluorescence, 1.5 h; 0.25% of 210,000 active; inhibition, % at 10 µM
mHTT CaM bind: disrupts binding of mutant huntingtin to calmodulin; P42858; AlphaScreen His-mHTT/GST-CaM binding, luminescence; inhibition, % at 15 µM; 3.6% of 190,000 active;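 note: 0% = both proteins with DMSO and 100% = one protein alone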
* marks the source's active call; other numbers are inactive results; ! = not confirmed by another sample. Sampled rows, rich in hits. Any-hit rate of the full collection: about 3.6%. Cut-off read from the data, not from the text of the source: active = inhibition above about 50%; inactive = the rest.

Screening COc1ccc(CNC(=O)[C@@H]2CC=C[C@@H]3CCN(Cc4ccc(Cl)c(Cl)c4)C(=O)[C@@H]32)cc1 returned Pf apPOL block -8 and mHTT CaM bind 94*.
`Cc1ccc2[nH]cc(CCN3CC(C(=O)Nc4ccccc4C)CC3=O)c2c1` (centres undefined) gave Pf apPOL block 3 and mHTT CaM bind 23.
CCOc1ccc(N2COc3ccc(F)cc3C2)cc1 was read as Pf apPOL block 2 and mHTT CaM bind 59*.
For Cc1ccc2c(c1)c(=O)c(C(=O)O)cn2C the results were Pf apPOL block -3 and mHTT CaM bind -5.
Screening Cc1cc2n(n1)CCC(=O)N2CCCC(=O)NCCCN1CCCC(C)C1 (centres undefined) returned Pf apPOL block -5 and mHTT CaM bind -5.
Cc1nnc(NC(=O)CCc2c(C)n[nH]c2C)s1 was read as Pf apPOL block -2 and mHTT CaM bind -10.
For CC(C)C1C(=O)N(Cc2cn(CCC3OCCO3)nn2)CCS(=O)(=O)N1Cc1ccc(-c2ccc(F)nc2)cc1 (centres undefined) the results were Pf apPOL block 2 and mHTT CaM bind 37.
CC(C)C(=O)Nc1ccc(C2(C(=O)N3CCN(c4ccccc4)CC3)CCCCC2)cc1 was read as Pf apPOL block 7 and mHTT CaM bind 51*.
For CC(=O)C1=C(C)NC(SCC(=O)c2ccc(F)cc2)=C(C#N)C1c1cccc([N+](=O)[O-])c1 (centres undefined) the results were Pf apPOL block 0 and mHTT CaM bind 38.
Screening COc1ccc(NC(=O)c2sc3nc4c(c(-c5ccc(C)o5)c3c2N)CCCC4)cc1 returned Pf apPOL block -3 and mHTT CaM bind 69*.
Screening COc1ccc(NCC(O)Cn2c(C)c(C)c3ccccc32)cc1 (centres undefined) returned Pf apPOL block 2 and mHTT CaM bind 57*.
For O=C(O)c1cccc2c1NC(c1ccc(F)cc1)C1CC=CC21 (centres undefined) the results were Pf apPOL block 1 and mHTT CaM bind 96*!.
COc1cc(C=CC(=O)N2CCC3(CC2)CC(=O)c2ccccc2O3)cc(OC)c1OC was read as Pf apPOL block -10 and mHTT CaM bind 14.
For O=C(Nc1c(F)c(F)c(F)c(F)c1F)c1cccnc1 the results were Pf apPOL block 0 and mHTT CaM bind -6.
Screening COc1ccc(C2CC(c3ccc(Br)cc3)Nc3ncnn32)c(OC)c1 (centres undefined) returned Pf apPOL block -4 and mHTT CaM bind 57*.
`CCOc1ccccc1Nc1nc(-c2ccccn2)cs1` gave Pf apPOL block -3 and mHTT CaM bind 37.
`Cc1ccc(CNC(=O)c2c[nH]n3c(=O)c(Cc4ccc(Cl)cc4)c(C)nc23)cc1` gave Pf apPOL block -4 and mHTT CaM bind 96*.
For O=C(Nc1ccc(N2CCCCC2)cc1)c1ccccc1[N+](=O)[O-] the results were Pf apPOL block -30 and mHTT CaM bind 20.
`Cc1ccc(C(=O)Nc2c(C)nc3scc(C)n3c2=O)cc1` gave Pf apPOL block 3 and mHTT CaM bind -3.
Screening O=C1CCSc2ccc(Cl)cc21 returned Pf apPOL block 1.
`COc1ccc(C(=O)Nc2ccc(-n3nncc3-c3ccc(Br)cc3)cc2)cc1OC` gave Pf apPOL block -3 and mHTT CaM bind 29.
`CCOc1ccc(NC(=O)C2(C)Oc3cccnc3N(C)C2=O)cc1` (centres undefined) gave Pf apPOL block -1 and mHTT CaM bind 2.
Screening CCOC(=O)N1CCC2(CC1)N=C(c1ccccc1O)CC(c1cc(Cl)ccc1O)N2 (centres undefined) returned Pf apPOL block -3 and mHTT CaM bind 9.
Screening C[C@H](c1ccccc1)N1C[C@H](COCc2ccccc2)Oc2cc(N3CC[C@@H](O)C3)ccc2S1(=O)=O returned Pf apPOL block 11 and mHTT CaM bind 54*.
Screening CC1C(=O)N(Cc2cn(CCC3OCCCO3)nn2)CCS(=O)(=O)N1Cc1ccc(-c2cccc(N(C)C)c2)cc1 (centres undefined) returned Pf apPOL block -2 and mHTT CaM bind 40.
Screening CC(C)Cn1c(=O)c(-c2ccc(C(=O)N3CCN(C)CC3)cc2)nc2ccccc21 returned Pf apPOL block -7 and mHTT CaM bind 42.
For O=C(Cc1cccs1)N1CCCn2nc(-c3ccncc3)cc2C1 the results were Pf apPOL block -8 and mHTT CaM bind 2.
For CCn1c(=O)c(NCCCN2CCCc3ccccc32)nc2ccncc21 the results were Pf apPOL block 0 and mHTT CaM bind 67*.
`COc1ccc(Cl)cc1NC(=O)N1CCC2(CC1)Nc1cc(F)ccc1-n1cccc12` gave Pf apPOL block -2 and mHTT CaM bind 55*.
`Cc1ccc(-c2cc(-c3ccccc3)nc(NN)n2)cc1` gave Pf apPOL block -4 and mHTT CaM bind 39.
Screening Cn1cc(CC(=O)Nc2cccnc2)c2ccccc21 returned Pf apPOL block -20 and mHTT CaM bind 8.
For Cc1nc(Nc2ccccc2)sc1C(=O)NC1CCCC1 the results were Pf apPOL block 2 and mHTT CaM bind -6.
O=C1c2ccccc2-c2cc(Cl)nc3ccc(Cl)c1c23 was read as Pf apPOL block -2 and mHTT CaM bind 5.
CC(C)c1ccc(S(=O)(=O)N=C2C=CC(=O)c3ccccc32)cc1 was read as Pf apPOL block 11 and mHTT CaM bind 67*.
`CCCC1c2ccc(C)n2CCN1C(=O)Nc1ccc(Cl)cc1` (centres undefined) gave Pf apPOL block -4 and mHTT CaM bind 51*.
`c1ccc(CCc2nc(-c3ccnc(N4CCOCC4)c3)no2)cc1` gave Pf apPOL block 1 and mHTT CaM bind -23.
For COc1ccc(NC(=O)N2CCc3c(c(COCc4ccc(Cl)cc4)nn3C)C2)cc1 the results were Pf apPOL block -2 and mHTT CaM bind 58*.
`CC1(C(=O)NCc2ccccc2)CCCN(S(=O)(=O)c2ccc(F)c(Cl)c2)C1` (centres undefined) gave Pf apPOL block 0 and mHTT CaM bind 66*.
CCc1ccc(S(=O)(=O)Nc2ccccc2OC)cc1 was read as Pf apPOL block 2 and mHTT CaM bind -25.
Screening COc1ccc(C2CC(c3ccccc3)=NN2C(=O)CN2CCOCC2)cc1 (centres undefined) returned Pf apPOL block -6 and mHTT CaM bind 27.
Screening Cc1cc2ccccc2n1CCNC(=O)c1c(F)cccc1Cl returned Pf apPOL block -6 and mHTT CaM bind 40.
Screening Cc1noc(-c2nn(C)c3c2CN(C(=O)c2cccc(F)c2)CC3)n1 returned Pf apPOL block -5 and mHTT CaM bind -6.
CCC(=O)NCCc1csc(C2CCCN(C(=O)Cc3cccs3)C2)n1 (centres undefined) was read as Pf apPOL block -3 and mHTT CaM bind 4.
`COc1cc(C=O)ccc1OC(=O)N(c1ccccc1)c1ccccc1` gave Pf apPOL block -2 and mHTT CaM bind -1.
For CCc1ccc(C(C)NC(=O)c2ccccn2)cc1 (centres undefined) the results were Pf apPOL block -11 and mHTT CaM bind -1.
For CCOc1cc([N+](=O)[O-])cc(/C=C2\SC(=O)NC2=O)c1O the results were Pf apPOL block 71* and mHTT CaM bind 6.
